Sampled rows, rich in hits. Any-hit rate of the full collection: about 3.5%.
FBW7 activator: FBW7 E3 ligase activators, primary screen, biochemical, AlphaScreen, human; 650,000 tested, 0.13% active; AlphaScreen FBW7–phospho-cyclin E peptide binding, activator screen; F-box/WD repeat-containing protein 7 (Homo sapiens), Q969H0; normalized activity (activation), % at 26.1 µM; AID 1259310, 2017; in the data active means normalized activity above about 1.9%;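 further: purified mutant Fbw7 with reduced substrate affinity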
Target sequence (Q969H0 whole entry, looked up): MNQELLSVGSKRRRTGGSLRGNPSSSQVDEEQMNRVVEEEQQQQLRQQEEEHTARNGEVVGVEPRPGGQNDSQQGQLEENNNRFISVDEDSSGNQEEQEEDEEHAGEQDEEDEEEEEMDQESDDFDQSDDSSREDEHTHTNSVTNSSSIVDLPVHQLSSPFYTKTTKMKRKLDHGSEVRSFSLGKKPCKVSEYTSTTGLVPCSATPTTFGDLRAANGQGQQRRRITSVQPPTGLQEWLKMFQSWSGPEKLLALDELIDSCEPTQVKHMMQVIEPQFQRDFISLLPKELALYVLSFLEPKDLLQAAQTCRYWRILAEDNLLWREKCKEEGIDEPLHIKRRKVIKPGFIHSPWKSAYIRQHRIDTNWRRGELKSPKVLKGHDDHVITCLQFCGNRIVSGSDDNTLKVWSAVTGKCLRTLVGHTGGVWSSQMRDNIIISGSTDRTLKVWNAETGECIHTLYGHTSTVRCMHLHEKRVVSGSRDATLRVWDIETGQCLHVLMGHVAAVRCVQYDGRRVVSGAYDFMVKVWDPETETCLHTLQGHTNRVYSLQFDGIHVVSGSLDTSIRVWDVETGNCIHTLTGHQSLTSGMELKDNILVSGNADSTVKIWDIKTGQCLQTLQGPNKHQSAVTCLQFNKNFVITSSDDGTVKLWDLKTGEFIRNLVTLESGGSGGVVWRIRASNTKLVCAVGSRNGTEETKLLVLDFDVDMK
MITF inh: MITF inhibitors, primary screen, biochemical, AlphaScreen, human; inhibition, % at 2.6 µM; AlphaScreen MITF homodimerization, bead proximity signal; 650,000 tested, 0.91% active; AID 1259374, 2018; in the data active means inhibition above about 50%;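 further: 0% = vehicle wells with protein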
TEAD-YAP inh: TEAD-YAP interaction inhibition, primary screen, TEAD-YAP interaction inhibitor project, luminescence, HEK-TIYL cells; inhibition, % at 9.12 µM; TEAD-Gal4/YAP UAS-luciferase luminescence; 640,000 tested, 1.4% active; in the data active means inhibition above about 32%;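 further: 0% = median of test compound wells and 100% = reference inhibitor wells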
GPR151 ag: activators of human GPR151, primary screen, cell-based, PathHunter beta-arrestin, luminescence | 650,000 tested, 1% active | activation, % at 11.2 µM | PathHunter beta-arrestin GPR151 cells | G-protein coupled receptor 151 (Homo sapiens), Q8TDV0; in the data active means activation above about 4.9%;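 further: 0% = median of compound wells and 100% = cells with positive control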
GPR151 conf act: GPR151 activators, triplicate retest, confirmation, cell-based, PathHunter beta-arrestin, luminescence; shares compounds with GPR151 ag; GPR151 PathHunter beta-arrestin cells, 90 min; % of EA-reagent control over plate median; activation, % at 11.2 µM; 6,700 tested, under 10 active; AID 1508609, 2020;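 active means mean percent activation across replicates above the confirmation screen cutoff of 4.91%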
GPR119 ag: GPR119 activators in beta-arrestin cells, counter-screen for GPR151 activator project, cell-based, PathHunter beta-arrestin, luminescence, triplicate | activation, % at 11.2 µM | 90 min; 0 = compound-well median, 100 = enzyme-acceptor control | 6,700 tested, 0.3% active | shares compounds with GPR151 ag;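 active means mean percent activation in the counterscreen above 29.09%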;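 further: counterscreen on off-target GPR119 to flag nonselective hits from the GPR151 activator screen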
An asterisk follows results filed as active; x = not tested or not shown; ! = not confirmed by another sample.

SMILES | FBW7 activator | MITF inh | TEAD-YAP inh | GPR151 ag | GPR151 conf act | GPR119 ag
O=C(NCCN1CCOCC1)c1cncc(-c2cccs2)c1 | 0 | 42 | 3 | 7.3* | 0 | 2
O=C(NN1C(=O)c2ccc(S(=O)(=O)c3ccc4c(c3)C(=O)N(NC(=O)c3cccnc3)C4=O)cc2C1=O)c1cccnc1 | 0 | 12 | -2 | -1 | x | x
CC1(C)c2ccccc2N(CC(=O)NCc2ccc(Cl)cc2)C12C=Cc1cc([N+](=O)[O-])ccc1O2 (configuration not stated) | 0 | 10 | -5 | 6.3* | -1 | -4
O=C(CSCc1ccc(Br)cc1)N1CCN(Cc2ccccc2)CC1 | 1 | 13 | 2 | -2 | x | x
O=C1OC(c2cc([N+](=O)[O-])ccc2Cl)=N/C1=C\c1ccccc1Br | 1 | 14 | 0 | -1 | x | x
CCOC(=O)CNC(=O)C(Cc1ccccc1)NC(=O)OCc1ccccc1 (configuration not stated) | 0 | -5 | 4 | 0 | x | x
Cc1ccc(N2CC(=O)Nc3ccccc3S2(=O)=O)cc1 | 0 | 14 | -7 | 1 | x | x
CC1CCN(C(=O)CSc2nc3ccccc3n2CC(=O)N(C)C)CC1 | 0 | -2 | 10 | 1 | x | x
COc1ccc(CNC(=O)c2cc([N+](=O)[O-])cc([N+](=O)[O-])c2C)cc1OC | 0 | -1 | 0 | 1 | x | x
Cc1ccc(CN2CCc3nnc(CNC(=O)c4ccccc4)n3CC2)cc1 | 0 | 6 | 5 | 6.0* | 0 | 5
Cc1ccc(C)c(NC(=O)COC(=O)c2ccc3c(c2)S(=O)(=O)c2ccccc2C3=O)c1 | 0 | 6 | 1 | 0 | x | x
COc1ccc2c(c1)C(=O)c1cc(OC)ccc1-2 | 0 | 11 | -13 | -1 | x | x
O=C(N/N=C/c1cc(Cl)cc([N+](=O)[O-])c1O)c1ccccc1O | -1 | 7 | -1 | 5.1* | -1 | 4
COCCCNC(=O)COc1ccc(Cl)c(C)c1 | 0 | -8 | -15 | 0 | x | x
N#Cc1c(-c2ccccc2)cc(-c2ccccc2)nc1SCc1ccc(Cl)cc1 | 0 | -1 | 2 | 5.5* | 1 | -6
COc1cccc(NC(=O)c2sc3ncn(CC(=O)N4CCCCC4C)c(=O)c3c2C)c1 (configuration not stated) | 0 | -1 | 3 | 1 | x | x
O=C(O)c1ccc(Nn2c(=S)[nH]c3ccccc3c2=O)cc1 | 0 | 5 | -1 | 5.0* | 0 | -12
CC(=O)CC(C)C(=O)N1CCCC(c2nc(C)ncc2-c2cccc(C)c2)C1 (configuration not stated) | 0 | 0 | -3 | 6.4* | 1 | -2
CCOC(=O)c1nc(Nc2ccc(OC(C)C)cc2)c2ccccc2n1 | 0 | 7 | 5 | 8.8* | 2 | 6
Cc1ccc(S(=O)(=O)N2CCCC(C(F)(F)F)C2)cc1 (configuration not stated) | -1 | 9 | -2 | 0 | x | x
COc1cc2[nH]c(=S)n(C3CC(C)(C)NC(C)(C)C3)c(=O)c2cc1OC | 0 | 11 | -2 | 7.2* | 0 | 9
O=C1c2ccccc2C(=O)N1CCCCN(C(=O)C12CC3CC(CC(C3)C1)C2)c1ccc(Cl)cc1 | 0 | 8 | 0 | 1 | x | x
CC1=C(C(=O)NCCCN2CCc3ccccc3C2)C2(CCCCC2)OC1=O | 1 | 5 | -14 | -2 | x | x
Nc1ncnc2nc(SCCO)[nH]c12 | 0 | -9 | -7 | 7.0* | -1 | -5
CC(=O)N1C(NCc2ccccc2)CC(C)N1c1ccccc1 (configuration not stated) | 0 | 6 | 9 | 0 | x | x
SMILES | FBW7 activator | MITF inh | TEAD-YAP inh | GPR151 ag | GPR151 conf act | GPR119 ag
N#C/C(=C\c1ccc[nH]1)C(=O)N1CCc2ccccc2C1 | 0 | 0 | -28 | 5.3* | 1 | 9
COc1cc(Nc2nc(Nc3ccccc3)nc3c2ncn3-c2ccsc2)cc(OC)c1OC | 0 | 2 | 23 | 0 | x | x
CCC1=NN(C(=O)Cc2ccccc2)C(O)(c2ccccc2)C1 (configuration not stated) | 0 | 6 | -5 | 6.9* | 0 | 7
CNCCCC1c2ccccc2C=Cc2ccccc21 | 0 | 5 | 2 | 10*! | 0 | 2
O=C(Nc1ccc2c3c(cccc13)CC2)c1ccc(-c2ccc(Cl)cc2)o1 | 0 | 14 | -6 | 5.1* | -1 | -4
Cc1cccc(-c2cnc(C)nc2C2CCCN(C(=O)CN(C)C)C2)c1 (configuration not stated) | 0 | -3 | -1 | 14* | 1 | -1
COC(=O)CSc1nnc(CNC(=O)c2cccc(C)c2)n1C | 0 | 5 | 2 | 1 | x | x
COc1cc(C)c2c(c1)O/C(=C\c1ccc(OC)c(OC)c1OC)C2=O | 0 | 14 | -11 | 7.5* | 1 | -6
O=C(c1ccccc1)c1ccc(C(=O)N2CCCCC2)o1 | 0 | -6 | -57 | 6.7* | -1 | -7
CC(C)Oc1c(Cl)cc(C=O)cc1Cl | 0 | 12 | 22 | 6.8* | 0 | -1
COc1ccc(-c2noc(C3CCCN(C(=O)c4c(F)cccc4F)C3)n2)cc1OC (configuration not stated) | 0 | -10 | 9 | 2 | x | x
C=CCOC(=O)CCN1C(=O)c2ccccc2C1=O | 0 | 4 | -4 | 20* | -1 | -10
COc1ccccc1Cn1c(=S)[nH]c2cc(C(=O)N3CCC(C(N)=O)(N4CCCCC4)CC3)ccc2c1=O | 0 | 7 | 11 | 5.8* | 2 | 10
COc1ccc(O)c(/C=N/NC(=O)CCC(=O)Nc2cccc(C)c2)c1 | 0 | 30 | 23 | 8.7* | 0 | 6
CCN(CCCNc1nc(-c2cc(OC)ccc2OC)no1)c1ccccc1 | 0 | 7 | 2 | 0 | x | x
CCOCC(=O)Nc1cc([N+](=O)[O-])ccc1C | 0 | -8 | 1 | 6.2* | 0 | -5
O=C(N/N=C/c1cccs1)c1cc2ccccc2cc1O | 0 | 9 | -4 | 0 | x | x
CCOC(=O)c1nc(N)c(=O)n(-c2ccc(C(=O)O)cc2)n1 | 0 | -12 | 1 | 0 | x | x
O=C1C(=O)N(c2ccccc2)C(c2ccc3c(c2)OCO3)/C1=C(/O)c1ccccc1 (configuration not stated) | 0 | 2 | -2 | 1 | x | x
CN(c1ccccc1)c1ccc(C=C2C(=O)NC(=S)NC2=O)cc1 | 0 | 8 | 5 | 0 | x | x
CS(=O)(=O)N(CC(=O)NC1CC1)c1ccc(F)c(Cl)c1 | 0 | -5 | 1 | 5.6* | 1 | 16
COc1ccc(Cl)cc1NC(=O)CN1C(=O)c2cccc3cccc1c23 | 0 | -4 | -10 | 1 | x | x
O=C(CN1CCN(Cc2ccccc2)CC1)NCC1COc2ccccc2O1 (configuration not stated) | 0 | -8 | 4 | 9.2* | 0 | -8
COc1ccc(Cl)cc1C(=O)Nc1ccc(N2CCCCS2(=O)=O)cc1 | 0 | -6 | -8 | 9.0* | 0 | 4
CC1CN(C(=O)CCC(=O)N2CCOCC2)c2ccccc2O1 (configuration not stated) | 0 | 4 | 8 | 8.3* | -1 | -19
O=C(NNC(=O)C1c2ccccc2Oc2ccccc21)NC12CC3CC(CC(C3)C1)C2 | 0 | 7 | 10 | 4 | x | x

Source: PubChem BioAssay (The Scripps Research Institute Molecular Screening Center)
